Screens: PubChem BioAssay, National Center for Advancing Translational Sciences (NCATS)
Pf Dd2 growth – blocks in vitro growth of P. falciparum Dd2 | 4.3% of 120,000 active | P. falciparum Dd2 growth, SYBR Green, 72 h | AID 1347417 | Potency, µM (series often up to 28.9 µM), most hits filed as inhibitors; active = well fitted inhibition curve with a large enough effect; note: nearly all actives have a fitted effect of over 65% in size
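Readout: SYBR Green fluorescence, 485 nm excitation, 535 nm emission, after ~16 h lysis at 37C. Before that, Dd2-infected red cells (2.5% hematocrit) grew 72 h with compound, 29 uM top final concentration.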
Hits are given with their value; - = inactive; [ ] = dose if it differs, or a comment. This excerpt belongs to a sample that is enriched for hits.

SMILES | Pf Dd2 growth
Cc1nn2c(c1-c1cccc3cn[nH]c13)N(C(=O)c1cccc(Cl)c1)CCC2 | -
C=CCCC(CN1CCCC1)Oc1ccc(C(=O)N2CCOCC2)cn1 (stereo not drawn) | 6.3µM
CC(C)c1noc(-c2cn(C3CCN(C(=O)c4cccc(N(C)C)c4)CC3)nn2)n1 | -
CCOC(=O)c1ccc2nc(C)cc(Nc3cccc(C(=O)O)c3)c2c1 | -
COc1ccc(-c2cc(N3CCN(C(=O)c4ccccc4F)CC3)n[nH]2)cc1 | -
Cc1ccc(C(=O)N2CCCOCCNC(=O)CC2)s1 | -
COCCn1c(C)cnc1CCNC(=O)c1ccc(OC)nc1 | -
Cc1cccc(NC(=O)C2CCN(C(=O)c3ncn4c3COC(c3ccccc3)C4)CC2)c1 (stereo not drawn) | -
O=C(CN1C(=O)NC(c2ccc(Cl)cc2)C2=C1COC2=O)Nc1ccc2c(c1)OCCO2 (stereo not drawn) | -
O=C(CCC1N=C2c3ccccc3N=C(SCc3ccc(F)cc3)N2C1=O)N1CCN(c2ccccc2)CC1 (stereo not drawn) | 13µM
CC(=O)NCCNC(=O)C[C@@H]1CCNC[C@@H]1Cc1cc(-c2ccccc2)on1 | -
Cn1ncc(C(=O)N2CCN(c3ccccc3)CC2)c1C1CCN(C(=O)OC(C)(C)C)CC1 | -
Cc1ccc(C(=O)NCC(c2ccc3c(c2)OCO3)N2CCN(c3ccc(F)cc3)CC2)cc1 (stereo not drawn) | 12.6µM
NC(=O)N1CCCC(C(=O)N2CCN(Cc3cccc(O)c3)CC2)C1 (stereo not drawn) | -
Cc1nc(CN2CC3(CCN(C)C3)c3cc(C(=O)NCCc4ccccc4)ccc32)cs1 (stereo not drawn) | 11µM
Cc1ncc(C(=O)N2CCOCC2CC(=O)N2CCCC2)c(-c2ccccc2)n1 (stereo not drawn) | -
CCN(CC)C(=O)CC[C@@H]1CNC(=O)[C@@H]2C[C@H](NCc3ccc(N(C)C)cc3)CN12 | -
O=C(Nc1ccc([C@H]2OCC(=O)N(Cc3cccnc3)[C@@H]2CO)cc1)C1CCC1 | -
COc1ccc(OCC(=O)NCC(c2ccc(Cl)cc2)N2CCCCC2)cc1 (stereo not drawn) | 7.9µM
Cc1nc(C)c(C(=O)N2CCC(c3noc(-c4ccccn4)n3)C2)s1 (stereo not drawn) | -[5.79 µM]
Cc1cccc(C(=O)Nc2c(C(=O)N3CCN(c4ccc(F)cc4)CC3)oc3ccccc23)c1 | 13µM
Cc1onc(-c2cnn(C)c2NCc2ccc(C#N)cc2)c1C(=O)NC1CCOCC1 | -
O=C(O)C1CCc2nnc(C3CCCN(C(=O)c4cccc(Cl)c4)C3)n21 (stereo not drawn) | -
CCn1ncc(N2CCCC(CC(=O)Nc3ccc(C)c(F)c3)C2)cc1=O (stereo not drawn) | -
Cc1cc(C(=O)N2CCN(c3ccc(F)cc3)CC2)c2c(C)nn(-c3cccc(Cl)c3C)c2n1 | -
SMILES | Pf Dd2 growth
O=C(Nc1ccccc1)N1CCCC(c2nn(-c3ccccc3)c(=O)[nH]2)C1 (stereo not drawn) | -
NC1CCCCN(C(=O)c2csc(Cc3ccccc3)n2)C1 (stereo not drawn) | -
COc1ccc(CCN2C(=O)c3[nH]nc(-c4ccccc4O)c3C2c2ccccc2)cc1 (stereo not drawn) | 8.9µM
CCCCC(=O)Nc1c(C(=O)N2CCN(c3ccccc3F)CC2)oc2ccccc12 | 11.2µM
Cc1ccc(-c2nnc(Nc3ccc(Br)cc3)c3ccccc23)cc1S(=O)(=O)N1CCN(C)CC1 | 5.62µM
COC(=O)C1=C(C)NC(=O)NC1c1ccc(O)cc1 (stereo not drawn) | -
COc1cc(Cl)ccc1C(=O)N1CC(F)(F)C[C@H]1c1nnc(C)o1 | -
CCc1noc(CC2CCOC3(CCN(S(=O)(=O)c4ccc(F)c(F)c4)CC3)C2)n1 (stereo not drawn) | -
CCN(C(=O)c1sc2nc3n(c(=O)c2c1C)CCCCC3)c1ccc(OC)cc1 | -
COc1ccc(CC(=O)N2C[C@@H](CO)[C@H](c3ccncc3)C2)cc1 | -
COc1cccc(N2C(=O)NC(=NC3CCCCC3)C23CCCN(C(=O)c2ccccc2F)C3)c1 (stereo not drawn) | -
O=C(NC1CCCCC1)c1ccc2c(c1)N(Cc1ccc(F)cc1)C(=O)c1ccccc1S2(=O)=O | -
COc1cccc(N2C(=O)CSC23C(=O)N(CC(=O)Nc2cc(C)ccc2C)c2ccccc23)c1 (stereo not drawn) | 8.91µM
COCc1cc(=O)n(CC(=O)Nc2cccc(Br)c2)c(N2CCOCC2)n1 | -
Cc1ccc(CCNC(=O)Cn2nc(C)n(CCc3ccccc3)c2=O)o1 | -
O=C(Cc1c[nH]c2ncc(-c3ccccc3)cc12)N1CCN(c2ccccn2)CC1 | -
CC(=O)N1CCCN(Cc2nnc(C(=O)N3CCC[C@@H]3c3cccc(F)c3)n2-c2ccccc2)CC1 | -
COc1ccccc1NC(=O)CN1C(=O)C2(SCC(=O)N2c2ccc(C)c(C)c2)c2ccccc21 (stereo not drawn) | 10µM
CC(C)c1ccc(NC(=O)Cn2c(=O)n(CCc3ccccc3)c(=O)c3ccccc32)cc1 | -
CC(=O)N1CCCC(c2nn(C)c(=O)n2Cc2ccccc2)C1 (stereo not drawn) | -
CN(C1CCOCC1)C1CCN(C(=O)c2cccnc2)CC1 | -
NCc1cccc(-c2cc(C(F)(F)F)ccc2Cl)c1 | 10µM
COc1ccccc1OC1CCN(Cc2cc3n(n2)CCNC3)CC1 | -
CCN(C(=O)c1cc2c(=O)oc3ccccc3c2s1)c1cccc(C(F)(F)F)c1 | -
COc1ccc(S(=O)(=O)NC(C)(C)CO)cc1-c1nnc2c3ccccc3c(C)nn12 | -
SMILES | Pf Dd2 growth
Cc1ccc(CNS(=O)(=O)c2cc(Br)cc3c2N(C(=O)C2CC2)CC3)cc1 | -
CC1(C(=O)NCCCN2CCCc3ccccc32)CCCCC(=O)N1 (stereo not drawn) | -
Cc1ccc(-c2cc3c(=O)n(CCNC(=O)Cc4cccc(F)c4)ccn3n2)c(C)c1 | -
Cc1ccc(CNC[C@H]2O[C@H](Cc3cc(-c4ccc(F)cc4)on3)CC[C@@H]2O)cc1 | -
CCOc1ccc2c(n1)CCN(C(=O)Cc1ccc(F)cc1)C2 | -
Cc1noc(C)c1[S+](=O)([O-])N1CCC2(CC1)OCCN(c1ccc(F)cc1)C2=O | -
CN1CC(=O)N(c2ccc(Cl)cc2)Cc2c1ncnc2N1CCC(c2ccccc2)CC1 | -
CN(C(=O)CC(c1ccccc1)c1ccc(Cl)cc1)C1CCOCC1 (stereo not drawn) | -
Cc1cnc(CCNC(=O)Nc2ccc3c(c2)OCCO3)n1C1CCC1 | 5.01µM
COc1ccc(CN[C@@H]2CO[C@H](CNC(=O)CC(C)(C)C)[C@H]2O)cc1 | -
O=C1CCCN1Cc1noc(-c2cccc(Cl)c2)n1 | -
O=C(CN1CC2CC(C1)[C@H]1CCCC(=O)N1C2)N1CCN(c2ccccc2)CC1 (stereo partly drawn) | -
COc1ccc(CN2CCc3nc(C4CC4)nc(-c4ccc(O)cc4)c3CC2)cc1 | 3.98µM
CCCN1CC[C@H]2COC(=O)N2c2cc(F)ccc2C1 | -
Cc1nc(CC(=O)Nc2nn(C)c3cccc(Oc4cccnc4)c23)cs1 | -
CC(C)(C)CC(=O)N1CCN(c2nc(-c3ccccc3)nc3c2CCC3)CC1 | -
CCOC(=O)c1c(C)[nH]c(C)c1S(=O)(=O)N1CCC(C(=O)N2CCN(c3cc(C)ccc3C)CC2)CC1 | -
CN1CCC(Oc2ccc(NC(=O)C3(c4ccccc4)CC3)cn2)CC1 | -
